Data reported in PubChem BioAssay (Tox21).
Inconclusive results are not listed. Calls of active or inactive are those of the source. Unless noted, calls come from the whole dose curve; as a rule, active = well fitted curve in the direction sought with a large enough effect in the repeat runs; inconclusive = weak or mixed curves; inactive = no such curve, though single readings can be large; an effect the other way counts as inactive or inconclusive.

Legend:
[1] = qHTS assay for small molecule agonists of the p53 signaling pathway (AID 651631; calls by dose curve; note: nearly all actives have a fitted effect of over 15% in size; note: potency is the fitted concentration of half-maximal effect)
Procedure, shortened: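 Fluorescence intensity from cleaved LiveBLAzer B/G substrate (2 h, room temperature) served as the signal. Beforehand, HCT-116 reporter cells bearing p53 response elements were treated 16 h at 37 °C with DMSO-dissolved compounds.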

[2] = qHTS assay for small molecules that induce genotoxicity in human embryonic kidney cells expressing luciferase-tagged ATAD5 (AID 651632); note: nearly all actives have a fitted effect of over 15% in size
Procedure, shortened: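 Genotoxicity read-out via ATAD5-luciferase: HEK293T cells, 16 hr compound incubation at 37C, Amplite detection.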

[3] = qHTS assay for small molecule agonists of the p53 signaling pathway - cell viability (AID 651633; calls by dose curve;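 note: p53RE-bla HCT reporter cells with a stable beta-lactamase p53 reporter; nearly all actives have a fitted effect of over 30% in size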)
Procedure, shortened: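 Viability counter-read: CellTiter-Glo luminescence (30 min, room temperature) in the same p53RE-bla plates. These plates had been exposed to compounds for 16 h at 37 C.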

[4] = qHTS assay for small molecules that induce genotoxicity in human embryonic kidney cells expressing luciferase-tagged ATAD5 - cell viability (AID 651634; calls by dose curve; note: nearly all actives have a fitted effect of over 25% in size; note: potency is the fitted concentration of half-maximal effect)
Procedure, shortened: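 Live-cell protease activity (CellTiter-Fluor, fluorescence) indicates viability. HEK293T cells with luciferase-tagged ATAD5; 15.5 hr compound treatment at 37C.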

[5] = qHTS assay for small molecule disruptors of the mitochondrial membrane potential - cell viability (AID 720634; calls by dose curve;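 note: human HepG2 liver cancer cells; nearly all actives have a fitted effect of over 20% in size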)
Procedure, shortened: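 Human hepatoma HepG2 cells were treated for 1 hr with test chemicals, then given m-MPI dye and CellTiter-Glo. Cell viability reflects luminescence proportional to cellular ATP.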

[6] = qHTS assay to test for compound auto fluorescence at 535 nm (green) in HepG2 cells (AID 720675)
[7] = qHTS assay to test for compound auto fluorescence at 460 nm (blue) in HEK293 cells (AID 720678)
Procedure, shortened: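 Intrinsic compound fluorescence is recorded in live HEK293 cultures after overnight incubation at 37C, 5% CO2, using excitation 405 nm and emission 460 nm. Values are referenced to triamterene.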

[8] = qHTS assay to test for compound auto fluorescence at 590 nm (red) in HEK293 cells (AID 720679)
Procedure, shortened: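 Red autofluorescence, HEK293 cells: 2,000 cells/well; attach 4-5 hr 37C; add 23 nL cpd or DMSO; incubate o/n 37C 5% CO2; read Ex540/Em590; Rose Bengal sodium reference.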

[9] = qHTS assay to test for compound auto fluorescence at 535 nm (green) in HEK293 cells (AID 720680)
[10] = qHTS assay to test for compound auto fluorescence at 460 nm (blue) in HEK293 cell free culture (AID 720681)
Procedure, shortened: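 Blue fluorescence (Ex 405/Em 460 nm, triamterene-equivalent) was read immediately after pin transfer of compound or DMSO into medium (DMEM, 10% FBS) without cells.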

[11] = qHTS assay to test for compound auto fluorescence at 535 nm (green) in HEK293 cell free culture (AID 720682)
Procedure, shortened: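 Intrinsic compound fluorescence is measured in culture medium containing 10% FBS, with excitation at 485 nm and detection at 535 nm, referenced to fluorescein.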

[12] = qHTS assay to test for compound auto fluorescence at 590 nm (red) in HEK293 cell free culture (AID 720683)
Procedure, shortened: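 Red-channel autofluorescence of compounds in culture medium (DMEM, 10% FBS), no cells, measured at 540/590 nm. Rose Bengal sodium is the reference fluorophore for equivalence.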

[13] = qHTS assay to test for compound auto fluorescence at 590 nm (red) in HepG2 cell free culture (AID 720684)
Procedure, shortened: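 Plate contents were MEM with 10% FBS plus test compound or DMSO, no cells. Fluorescence was recorded with 540 nm excitation and 590 nm emission.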

[14] = qHTS assay to test for compound auto fluorescence at 460 nm (blue) in HepG2 cell free culture (AID 720685)
Procedure, shortened: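 Compound (23 nL) or DMSO pinned into cell-free MEM with 10% FBS; blue fluorescence read at 405/460 nm excitation/emission, expressed as auto-fluorescence equivalency to triamterene.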

[15] = qHTS assay to test for compound auto fluorescence at 535 nm (green) in HepG2 cell free culture (AID 720686)
[16] = qHTS assay to test for compound auto fluorescence at 460 nm (blue) in HepG2 cells (AID 720687)
Procedure, shortened: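 Blue-channel autofluorescence (Ex/Em 405/460 nm, triamterene-equivalent) was measured after 1 hr compound exposure at 37 C, 5% CO2. Cells were HepG2, plated overnight at 37 C in MEM plus 10% FBS.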

[17] = biological target: Glucocorticoid receptor (Homo sapiens) (UniProt P04150); test: qHTS assay to identify small molecule agonists of the glucocorticoid receptor (GR) signaling pathway (AID 720691; active = well fitted activation curve with a large enough effect in the signal ratio in the repeat runs, not every such curve was filed as active; the % refers to the signal ratio); conditions: GR-bla HeLa, beta-lactamase reporter ratio, 18 h; activation: at 62.4 µM (top of the series)
Chain of Glucocorticoid receptor (Homo sapiens) (P04150 whole entry, looked up): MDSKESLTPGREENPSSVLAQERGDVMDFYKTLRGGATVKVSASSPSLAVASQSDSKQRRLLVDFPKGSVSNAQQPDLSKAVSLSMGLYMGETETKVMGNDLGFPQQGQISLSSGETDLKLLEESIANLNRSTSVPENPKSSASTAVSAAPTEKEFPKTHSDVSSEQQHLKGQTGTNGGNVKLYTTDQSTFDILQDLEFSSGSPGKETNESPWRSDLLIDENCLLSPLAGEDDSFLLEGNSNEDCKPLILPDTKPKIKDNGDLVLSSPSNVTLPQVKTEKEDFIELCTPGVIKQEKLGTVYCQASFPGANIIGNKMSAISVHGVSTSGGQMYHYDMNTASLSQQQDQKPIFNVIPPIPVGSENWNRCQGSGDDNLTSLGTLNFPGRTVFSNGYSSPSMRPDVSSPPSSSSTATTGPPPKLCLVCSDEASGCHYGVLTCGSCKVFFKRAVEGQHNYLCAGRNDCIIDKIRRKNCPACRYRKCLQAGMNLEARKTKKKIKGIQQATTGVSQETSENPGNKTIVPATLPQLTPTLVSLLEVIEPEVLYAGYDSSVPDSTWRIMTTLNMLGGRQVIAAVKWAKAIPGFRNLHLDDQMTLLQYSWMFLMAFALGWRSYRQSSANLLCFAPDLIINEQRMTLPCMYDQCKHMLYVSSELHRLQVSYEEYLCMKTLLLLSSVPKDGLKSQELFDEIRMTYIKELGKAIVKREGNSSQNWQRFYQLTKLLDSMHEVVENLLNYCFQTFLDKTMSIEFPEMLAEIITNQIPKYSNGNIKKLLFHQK
Procedure, shortened: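 Beta-lactamase reporter activity, read as fluorescence intensity, was measured in GR-bla HeLa cells exposed to compounds for 18 h at 37 C and then loaded with LiveBLAzer B/G FRET substrate for 2 h at room temperature.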

[18] = biological target: Glucocorticoid receptor (Homo sapiens) (UniProt P04150); test: qHTS assay to identify small molecule antagonists of the glucocorticoid receptor (GR) signaling pathway (AID 720692; active = well fitted inhibition curve with a large enough effect in the signal ratio in the repeat runs, not every such curve was filed as active; the % refers to the signal ratio)
Procedure, shortened: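 Fluorescence from cleaved LiveBLAzer B/G FRET substrate reports GRE-driven beta-lactamase in HeLa cells; compounds are tested against 5 nM dexamethasone (final) over 18 h at 37 C, substrate incubation 2 h at room temperature.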

[19] = qHTS assay to test for compound auto fluorescence at 590 nm (red) in HepG2 cells (AID 720674)
Procedure, shortened: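 We screened compounds on adherent HepG2 cells, incubating them for an hour at 37 C in 5% CO2 before reading emission at 590 nm under 540 nm excitation; values reflect equivalence to Rose Bengal sodium fluorescence.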

Measured: Potency

CO[C@@]1(NC(=O)C2SC(=C(C(N)=O)C(=O)O)S2)C(=O)N2C(C(=O)O)=C(CSc3nnnn3C)CS[C@@H]21 (some centres not stated)
not listed: [19]
inactive: all other assays above

CC1(C)S[C@@H]2[C@H](NC(=O)C(C(=O)O)c3ccsc3)C(=O)N2[C@H]1C(=O)O (some centres not stated)
not listed: [14] | [18]
inactive: all other assays above

CC(=O)[C@@]1(O)CC[C@H]2[C@@H]3C=C(Cl)C4=CC(=O)[C@@H]5C[C@@H]5[C@]4(C)[C@H]3CC[C@@]21C
not listed: [8] | [18]
inactive: all other assays above

COc1cc2c(cc1OC)[C@@H](c1ccccc1)CN(C)CC2
inactive: all assays above

CC[C@H]1NC(=O)[C@@H](NC(=O)c2ncccc2O)[C@@H](C)OC(=O)[C@H](c2ccccc2)NC(=O)[C@@H]2CC(=O)CCN2C(=O)[C@H](Cc2ccccc2)N(C)C(=O)[C@@H]2CCCN2C1=O
not listed: [18] | [19]
inactive: all other assays above

COc1cc(C[C@@H]2NCCc3cc(O)c(O)cc32)cc(OC)c1OC
not listed: [18] | [19]
inactive: all other assays above

CC1(C)C2CC[C@]3(C)[C@H](C(=O)C=C4[C@@H]5C[C@@](C)(C(=O)O)CC[C@]5(C)CC[C@]43C)[C@@]2(C)CC[C@@H]1O[C@H]1O[C@H](C(=O)O)[C@@H](O)[C@H](O)[C@H]1O[C@@H]1O[C@H](C(=O)O)[C@@H](O)[C@H](O)[C@H]1O (some centres not stated)
not listed: [7] | [17] | [18]
inactive: all other assays above

CCOC(=O)C1=C[C@@H](OC(CC)CC)[C@H](NC(C)=O)[C@@H](N)C1
not listed: [12]
inactive: all other assays above

CC[C@@H](C(=O)O)[C@@H]1O[C@@H]([C@@H](C)[C@H](O)[C@H](C)C(=O)[C@H](CC)[C@H]2O[C@]3(C=C[C@@H](O)[C@]4(CC[C@@](C)([C@H]5CC[C@](O)(CC)[C@H](C)O5)O4)O3)[C@H](C)C[C@@H]2C)[C@@H](C)C[C@@H]1C
active: [1] 3.76 µM | [4] 1.88 µM
not listed: [16] | [18]
inactive: all other assays above

CC(C)C[C@H](NC(=O)[C@@H](Cc1c[nH]c2ccccc12)NC(=O)[C@H](Cc1ccc(O)cc1)NC(=O)[C@H](CO)NC(=O)[C@H](Cc1c[nH]c2ccccc12)NC(=O)[C@H](Cc1cnc[nH]1)NC(=O)[C@@H]1CCC(=O)N1)C(=O)N[C@@H](CCCN=C(N)N)C(=O)N1CCC[C@@H]1C(=O)NCC(N)=O
inactive: all assays above

N#Cc1ccc2c(c1)N(CCCN1CCC(O)CC1)c1ccccc1S2
active: [1] 26.6 µM
not listed: [7] | [18]
inactive: all other assays above

CN(CC(=O)N1CCOCC1)Cc1c(Cl)cccc1NC(=O)c1ccccc1
inactive: all assays above

NC(=O)c1ccc[n+]([C@@H]2O[C@H](COP(=O)([O-])OP(=O)(O)OC[C@H]3O[C@@H](n4cnc5c(N)ncnc54)[C@H](O)[C@@H]3O)[C@@H](O)[C@H]2O)c1
not listed: [13] | [17] | [18]
inactive: all other assays above
